Test results: PubChem BioAssay (NCI)
The panel holds about 83,000 compounds, 20% with a hit somewhere; the sample as a whole holds those more often.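 Interpretation: 100, growth as untreated; towards 0, rising growth inhibition; 0, no net growth; 0 to -100, cell death. Compounds scoring below 10 were considered active.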 Values without a mark were called inactive. The source made the active and inactive calls.

Tests used:
Assay in all cases: NCI-60 one-dose screen, 48 h (100 = growth as untreated, 0 = no growth, -100 = all killed)
[1] = tested on: T-47D breast; details: 10 µM
[2] = tested on: BT-549 breast; details: 10 µM unless noted
[3] = tested on: MDA-MB-435 melanoma; details: 10 µM unless noted
[4] = tested on: MCF7 breast; details: 10 µM unless noted
[5] = tested on: HCT-116 colon; details: 10 µM unless noted
[6] = tested on: HCC-2998 colon; details: 10 µM unless noted
[7] = tested on: KM12 colon; details: 10 µM unless noted
[8] = tested on: SW-620 colon; details: 10 µM unless noted

SMILES | growth [1] | growth [2] | growth [3] | growth [4] | growth [5] | growth [6] | growth [7] | growth [8]
Cc1ccc(-c2c3c(N)c4c(nc3nc3c2c(C)nn3-c2ccccc2)CCCC4)cc1 | 92.6% | 109% | 96.4% | 94.2% | 90.2% | 107% | 105% | 
COc1cc(-c2nc(Nc3nc4ccccc4[nH]3)nc(N)c2C#N)cc(OC)c1OC | 57.8% | 71.3% | 14.5% | 30.9% | 43.3% | 81.2% | 36.6% | 
O=[N+]([O-])c1ccc2nc(N/N=C/c3ccc(O)cc3)sc2c1 | 35.1% | 28.6% | 47.7% | 57.9% | 23.3% |  | 33.4% | 63.7%
N#CCCN1CCN(CCC#N)C1=S | 108% | 99.6% | 106% | 101% | 101% |  | 109% | 101%
CCCN1CCN(c2ccc3nc(-c4ccc5nc(-c6ccc(C(F)(F)F)cc6)[nH]c5c4)[nH]c3c2)CC1 | 48% | 73.5% | -89% (active) | -77% (active) | -83.3% (active) | -89.8% (active) | -86.4% (active) | 
Clc1ccc(Nc2ccnc(N3CCN(c4ccnc5cc(Cl)ccc45)CC3)n2)cc1 | 15.2% | 52.2% | 13.3% | 17.5% | 13.5% | 64.7% | 36.8% | 
Cc1cc(=O)[nH]n1-c1cc(Cl)ccc1N | 105% | 87.1% | 111% | 101% | 95.6% |  | 119% | 113%
CC(C)(C)[Si](C)(C)OC1[C@@H](COC(N)=O)O[C@@H](n2cnc3c(N)ncnc32)[C@H]1O[Si](C)(C)C(C)(C)C (stereo not given in full) | 84.4% | 106% | 74.6% | 78.6% | 90.1% | 107% | 76% | 
Cc1ccc2nc(NC(=O)CSC(=S)N3CCN(Cc4ccccc4)CC3)sc2c1 | -32.5% (active) | -55.4% (active) | -38.5% (active) | -71.2% (active) | -54.9% (active) |  | -92.7% (active) | -84.7% (active)
O=c1c2cc(F)ccc2oc2c(NCCNCCO)nc3ccccc3c12 | 84.8% | 79.8% | 48.5% | 31.4% | 17.2% | 56.5% | 31.8% | 
COc1cc(C(=O)N(C(C)C)C2CCCCC2)cc(OC)c1OC | 107% | 143% | 107% | 86.2% | 122% |  | 102% | 107%
COc1cc(-c2ccc3cc(OC)c(OC)c(OC)c3c2)cc(OC)c1OC | 50.7% | 72.2% | -16.7% (active) | 49.4% | 54.1% |  | 37.5% | 47.3%
CC(=O)N(CC(O)CO)c1c(I)c(C(=O)NCCO)c(I)c(C(=O)NCC(O)CO)c1I (stereo not given) | 101% | 94.3% | 105% | 104% | 97% |  | 103% | 109%
COc1cccc(OC(=O)c2ccccc2)c1OC(=O)c1ccccc1 | 80.2% | 83.4% | -16.4% (active) | 47.4% | 51.3% |  | 45.2% | 40.1%
COCCOC1=C(Cl)C(=O)c2ccccc2C1=O | -49% (active) | -23% (active) | 4.68% (active) | 15.4% | -13.5% (active) |  | -41.7% (active) | -3.69% (active)
Cc1nc2cc(Nc3nc(Nc4ccc(F)cc4)nc(-c4ccc(Cl)cc4)n3)ccc2n1Cc1ccccc1 | 30.7% | 101% | 66.2% | 42.4% | 50.3% | 81.6% | 37.2% | 
Cc1ccc(C)c2c1sc1nc3nc4sc5ccccc5n4c(=N)c3c(=O)n12 | 78.9% | 115% | 121% | 51.1% | 91.6% | 94.6% | 101% | 
O=C(Nc1ccccc1)Oc1cccc2cccnc12 | 31.5% | 102% | 97% |  | 1.27% (active) |  | 108% | 48.2%

SMILES | growth [1] | growth [2] | growth [3] | growth [4] | growth [5] | growth [6] | growth [7] | growth [8]
O=[N+]([O-])c1cc2c(cc1Br)-c1ccccc1C2 | 14.9% | 76.8% | 94.7% | 3.07% (active) | 84% |  | 58.5% | 83.6%
CC(=O)OC[C@]1(C)C=C2C(=O)[C@](C)(O)C3(CC3)C(C)=C2[C@H]1OC(C)=O | 73.6% | 72.6% | 95.4% | 57.1% | 62.3% | 81.8% | 78.4% | 
COc1ccc(-c2nn(-c3ccc(NC(=O)c4ccc(Cl)c(Cl)c4)cc3)cc2-c2ccncc2)cc1Cl | 64.9% | 42.8% | 54.3% | 31.5% | 23.2% |  | 5.24% (active) | 32.1%
COc1cc(/C=C/C(=O)C2=C(/C=C/c3ccc(O)c(OC)c3)NC(=O)NC2c2ccc(O)c(OC)c2)ccc1O (stereo not given) | 86.7% | 93.4% | 93.4% | 82.1% | 73.3% | 119% | 101% | 
Cc1cccc2c(=O)c3c(sc12)c(NCCNCCO)nc1ccccc13 | 44.8% | 78.4% | 7.39% (active) | -69% (active) | -70.6% (active) | -24.9% (active) | 5.93% (active) | 
O=c1c2c(=NCCN3CCCC3)cc3c(=O)n(CCCN4CCOCC4)c(=O)c4c(-c5ccc(CN6CCCC6)cc5)cc(c(O)n1CCCN1CCOCC1)c2c4-3 |  | -50.9% (active) | -90.1% (active) | -34.8% (active) | -23.8% (active) | -63.7% (active) | -47.7% (active) | -45.2% (active)
Oc1cccc(Nc2nc(-c3ccccn3)cs2)c1 | 87.3% | 95.1% | 105% | 84.1% | 97.1% |  | 103% | 
COc1cc(/C=C/C(=O)CC(=O)/C=C/c2cc(Br)c(OC)c(OC)c2)cc(Br)c1OC | 83.7% |  | 101% | 97.4% | 98.3% | 109% | 103% | 114%
Clc1ccc2c(N3CCN(c4ccnc(NC5CCCCC5)n4)CC3)ccnc2c1 | 26.1% | 71.1% | 42.7% | 26.5% | 4.29% (active) | 29.2% | 35.5% | 
COc1ccc(C2OCC(C)(C)CO2)cc1OC | 97.3% | 109% |  | 104% | 109% | 102% | 112% | 106%
Cc1ccc(S(=O)(=O)N2CCc3ccc(O)c4c3C2Cc2cc(Cl)ccc2-4)cc1 (stereo not given) | 65.4% |  | 8.9% (active) | 23.3% | 70.9% |  | 30.8% | 33.1%
NC(=S)N/N=C1\c2ccccc2-c2c(F)c(F)c(F)c(F)c21 | 8.63% (active) |  | 99.6% | 28.7% | 5.16% (active) | 90.1% | 93.5% | 59.8%
FC(F)(F)c1cc(CNc2ncc(Br)c(Cl)n2)cc(C(F)(F)F)c1 | 89.8% | 83.7% |  | 95.7% | 90.2% | 102% | 105% | 105%
C=C[C@H]1C[C@@H]2C[C@@H]3[C@H]4C/C=C\C(=O)NCCCC5NC(=O)C(=C(O)/C=C/[C@@H]4CC(=O)[C@H]3[C@@H]2[C@H]1C)C5=O (stereo not given in full) | -53.5% (active) |  | -19.2% (active) | -63.8% (active) |  | -30% (active) | -17.4% (active) | 
COc1cccc(OC)c1OC(=O)c1ccccc1 | 104% |  | 97.5% | 101% | 103% | 94.3% | 109% | 102%
CN1CCN(C)c2cncc(Br)c2C1=O | 101% |  | -81.7% (active) | 105% |  | 98% | 105% | 102%
Cc1ccc(S(=O)(=O)N2CCc3ccc(O)c4c3C2Cc2ccc3c(c2-4)OCO3)cc1 (stereo not given) | 46% |  | -4.03% (active) | 20.6% | 13% | -25.8% (active) | 12.5% | 37.2%
CN1CCC(OC2c3ccccc3CCc3ccccc32)CC1 | 94.9% | 90.7% | 95.5% | 90.5% | 98.4% |  | 102% | 
